Test results published in PubChem BioAssay (EPA / NIEHS).
Records with an inconclusive call do not appear. Calls of active or inactive are those of the source. How the source made its calls: active means hit-call score of the fitted dose curve at least 0.9, where 1 is the maximum; inconclusive means response in the unintended direction; inactive means score below 0.9.

Test system: not listed separately
Assay: TOX21_p53_BLA_p2_viability: Viability Assessment in the Tox21 HCT-116 p53 Agonism Beta-lactamase Assay, Phase 2 (AID 2283591);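 further: compound exposure lasted 16 h at 37 °C; actives lower the ATP signal meaning cytotoxicity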
Procedure, shortened: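 HCT116 p53-bla cells, 4000/well, dosed after 5 h plating (217-fold dilution of DMSO stocks) and incubated 16 h at 37C. Viability taken as cellular ATP by CellTiter-Glo luminescence after 30 min RT; signal loss marks cytotoxicity.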

Compound | outcome
CC(=O)OCC(=O)[C@H]1CC[C@H]2[C@@H]3CC[C@H]4C[C@H](O)CC[C@]4(C)[C@H]3C(=O)C[C@]12C | inactive
COc1cccc(C(=O)CCN[C@@H](C)[C@H](O)c2ccccc2)c1 | inactive
C[C@]12N[C@H](Cc3ccccc31)c1ccccc12 | inactive
CN1CCC(O)(c2ccc(F)cc2)C(C(=O)c2ccc(F)cc2)C1 (stereo not given) | inactive
CC(C)NCC(O)c1ccc([N+](=O)[O-])cc1 (stereo not given) | inactive
C[N+](C)(C)C | inactive
COC(=O)C(C)N(C(=O)c1ccco1)c1c(C)cccc1C (stereo not given) | inactive
COc1cc(C[C@H](C)N)c(OC)cc1Br | inactive
COc1cc(C[C@@H](C)N)c(OC)cc1Br | inactive
CCN(CC)C(=O)[C@@H]1C=C2c3cccc4[nH]cc(c34)C[C@H]2N(C)C1 | inactive
CC(=O)[C@H]1CC[C@H]2[C@@H]3CC[C@H]4C[C@](C)(O)CC[C@]4(C)[C@H]3CC[C@]12C | inactive
CCBr | inactive
CC[C@H]1[C@@H]2C[C@H]3[C@@H]4N(C)c5ccccc5[C@]45C[C@@H](C2C5O)N3[C@@H]1O (stereo not given in full) | inactive
Cc1nc2ccccc2c(=O)n1-c1ccccc1Cl | inactive
CC(=O)OC1(c2ccccc2)CCN(CCc2ccccc2)CC1 | inactive
COC(=O)[C@H]1[C@@H](OC(=O)c2ccccc2)C[C@@H]2CC[C@H]1N2C | inactive
CN1C[C@H](CNC(=O)OCc2ccccc2)C[C@@H]2c3cccc4c3c(cn4C)C[C@H]21 | inactive
CCC(=O)O[C@](Cc1ccccc1)(c1ccccc1)[C@H](C)CN(C)C | inactive
CCN(CC)CCOC(=O)C(O)(c1ccccc1)c1ccccc1 | inactive
CC(=O)OCC1=C(C(=O)O)N2C(=O)[C@@H](N)[C@H]2SC1 | inactive

Compound | outcome
C[C@]12CC[C@H]3[C@@H](CCC4=CC(=O)CC[C@@H]43)[C@@H]1CC[C@@H]2O | inactive
CCOP(=S)(OCC)Oc1cc(-c2ccccc2)on1 | inactive
FC(F)OC(F)(F)C(F)Cl (stereo not given) | inactive
CCOP(=S)(OCC)Oc1cc(C)nc(N(CC)CC)n1 | inactive
O=C1c2ccccc2C(=O)c2ccccc21 | inactive
c1ccc(C2CC2)c(OCC2=NCCN2)c1 | inactive
c1ccccc1 | inactive
CNCC(O)c1ccc(O)cc1 (stereo not given) | inactive
O=C(O)CBr | inactive
CCCC[P+](CC)(CCCC)CCCC (tested in a mixture with another compound) | inactive
COC1=CC(=O)O[C@@H](CCc2ccccc2)C1 | inactive
O=C(Cl)OCc1ccccc1 | inactive
COc1cc(CC(C)N)c(OC)cc1Br (stereo not given) | inactive
CC(C)(C)NCC(O)c1cc(Cl)c(N)c(C(F)(F)F)c1 (stereo not given) | inactive
Cc1nnc2n1-c1ccc(Cl)cc1C(c1ccccc1Cl)=NC2 | inactive
II | inactive
NCc1cccnc1 | inactive
OC(c1ccccc1)(c1ccccc1)C1CN2CCC1CC2 (stereo not given) | inactive
ClCC(Br)CBr (stereo not given) | inactive
Clc1c(Cl)c(Cl)c(Cl)c(Cl)c1Cl | inactive

Target: Cellular tumor antigen p53 (Homo sapiens) (UniProt P04637)
Assay: TOX21_p53_BLA_p2_ratio: Tox21 HCT-116 p53 Agonism Beta-lactamase Assay, Ratio, Phase 2 (AID 2283592)
Procedure, shortened: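 DMSO-normalized, positive-direction endpoint derived from the 460 nm/530 nm FRET ratio in HCT116 p53 beta-lactamase reporter cells exposed 16 h at 37C and loaded with CCF4-AM for 2 h.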

Sequence of Cellular tumor antigen p53 (Homo sapiens) (P04637 whole entry, looked up): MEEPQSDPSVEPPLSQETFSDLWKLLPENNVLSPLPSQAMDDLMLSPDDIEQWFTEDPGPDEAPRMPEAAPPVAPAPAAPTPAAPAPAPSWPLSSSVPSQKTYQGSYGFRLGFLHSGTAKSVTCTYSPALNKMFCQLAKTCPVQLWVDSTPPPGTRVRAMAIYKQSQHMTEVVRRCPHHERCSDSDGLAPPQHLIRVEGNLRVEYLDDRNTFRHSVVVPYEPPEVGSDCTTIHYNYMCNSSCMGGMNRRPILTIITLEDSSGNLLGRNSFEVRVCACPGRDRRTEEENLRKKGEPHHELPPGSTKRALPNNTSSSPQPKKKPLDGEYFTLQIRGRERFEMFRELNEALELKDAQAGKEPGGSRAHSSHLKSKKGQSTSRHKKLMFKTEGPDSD

Compound | outcome
CC(=O)OCC(=O)[C@H]1CC[C@H]2[C@@H]3CC[C@H]4C[C@H](O)CC[C@]4(C)[C@H]3C(=O)C[C@]12C | inactive
COc1cccc(C(=O)CCN[C@@H](C)[C@H](O)c2ccccc2)c1 | inactive
C[C@]12N[C@H](Cc3ccccc31)c1ccccc12 | inactive
CN1CCC(O)(c2ccc(F)cc2)C(C(=O)c2ccc(F)cc2)C1 (stereo not given) | inactive
CC(C)NCC(O)c1ccc([N+](=O)[O-])cc1 (stereo not given) | inactive
C[N+](C)(C)C | inactive
COC(=O)C(C)N(C(=O)c1ccco1)c1c(C)cccc1C (stereo not given) | inactive
COc1cc(C[C@H](C)N)c(OC)cc1Br | inactive
COc1cc(C[C@@H](C)N)c(OC)cc1Br | inactive
CCN(CC)C(=O)[C@@H]1C=C2c3cccc4[nH]cc(c34)C[C@H]2N(C)C1 | inactive
CC(=O)[C@H]1CC[C@H]2[C@@H]3CC[C@H]4C[C@](C)(O)CC[C@]4(C)[C@H]3CC[C@]12C | inactive
CCBr | inactive
CC[C@H]1[C@@H]2C[C@H]3[C@@H]4N(C)c5ccccc5[C@]45C[C@@H](C2C5O)N3[C@@H]1O (stereo not given in full) | inactive
Cc1nc2ccccc2c(=O)n1-c1ccccc1Cl | inactive
CC(=O)OC1(c2ccccc2)CCN(CCc2ccccc2)CC1 | inactive
COC(=O)[C@H]1[C@@H](OC(=O)c2ccccc2)C[C@@H]2CC[C@H]1N2C | inactive
CN1C[C@H](CNC(=O)OCc2ccccc2)C[C@@H]2c3cccc4c3c(cn4C)C[C@H]21 | inactive
CCC(=O)O[C@](Cc1ccccc1)(c1ccccc1)[C@H](C)CN(C)C | inactive
CCN(CC)CCOC(=O)C(O)(c1ccccc1)c1ccccc1 | inactive
CC(=O)OCC1=C(C(=O)O)N2C(=O)[C@@H](N)[C@H]2SC1 | inactive

Compound | outcome
C[C@]12CC[C@H]3[C@@H](CCC4=CC(=O)CC[C@@H]43)[C@@H]1CC[C@@H]2O | inactive
CCOP(=S)(OCC)Oc1cc(-c2ccccc2)on1 | inactive
FC(F)OC(F)(F)C(F)Cl (stereo not given) | inactive
CCOP(=S)(OCC)Oc1cc(C)nc(N(CC)CC)n1 | inactive
O=C1c2ccccc2C(=O)c2ccccc21 | inactive
c1ccc(C2CC2)c(OCC2=NCCN2)c1 | inactive
c1ccccc1 | inactive
CNCC(O)c1ccc(O)cc1 (stereo not given) | inactive
O=C(O)CBr | inactive
CCCC[P+](CC)(CCCC)CCCC (tested in a mixture with another compound) | inactive
COC1=CC(=O)O[C@@H](CCc2ccccc2)C1 | inactive
O=C(Cl)OCc1ccccc1 | inactive
COc1cc(CC(C)N)c(OC)cc1Br (stereo not given) | inactive
CC(C)(C)NCC(O)c1cc(Cl)c(N)c(C(F)(F)F)c1 (stereo not given) | inactive
Cc1nnc2n1-c1ccc(Cl)cc1C(c1ccccc1Cl)=NC2 | inactive
II | inactive
NCc1cccnc1 | inactive
OC(c1ccccc1)(c1ccccc1)C1CN2CCC1CC2 (stereo not given) | inactive
ClCC(Br)CBr (stereo not given) | inactive
Clc1c(Cl)c(Cl)c(Cl)c(Cl)c1Cl | inactive
